Values joined by “and” are separate entries in the source; they are usually repeats but may differ in a detail not shown here. Identical values can stand only once. About 79,000 compounds went through this panel and 15% of them were active in at least one assay; those are over-represented in the sample as a whole. Where a structure was tested more than once in an assay, its records may differ in their call. Active and inactive are the calls of the source. Cut-off read from the data, not from the text of the source: active = growth inhibition above about 70%; inactive = the rest.
Tests used:
[1] = NCI Yeast Anticancer Drug Screen. Data for the rad52 strain (AID 147);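 note: 0% = growth of vehicle-treated control cultures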; details: S. cerevisiae rad52 mutant growth inhibition, stronger effect = higher value
Method in brief: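 Measured: yeast growth inhibition. System: strain with a defined DNA damage repair alteration. Reference: vehicle-treated control cultures.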

[2] = NCI Yeast Anticancer Drug Screen. Data for the wt1 strain (AID 149);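 note: 0% = growth of vehicle-treated wt1 cultures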; details: S. cerevisiae wt1 strain (SPY 50644) growth inhibition, stronger effect = higher value
Method in brief: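 wt1 strain grown with compound or vehicle; inhibition taken from the growth difference.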

[3] = NCI Yeast Anticancer Drug Screen. Data for the rad50EPP+ strain (AID 151);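 note: 0% = growth of vehicle-treated control cultures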; details: S. cerevisiae rad50 mutant strain, stronger effect = higher value
Method in brief: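 One strain with a rad50 alteration (rad50EPP+) was compound-treated, its growth then compared to that of vehicle controls.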

[4] = NCI Yeast Anticancer Drug Screen. Data for the mgt1 strain (AID 153); details: S. cerevisiae mgt1 mutant growth inhibition, stronger effect = higher value
Method in brief: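 After exposure of the mgt1 yeast mutant to compound, growth was measured and reported as inhibition compared with vehicle controls.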

[5] = NCI Yeast Anticancer Drug Screen. Data for the rad50 strain (AID 155);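 note: 0% = growth of vehicle-only cultures of the same strain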; details: S. cerevisiae rad50 strain growth inhibition, stronger effect = higher value
Method in brief: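 DNA repair mutant yeast, compound exposure, growth read-out; inhibition is taken relative to vehicle.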

[6] = NCI Yeast Anticancer Drug Screen. Data for the mec2-1 strain (AID 157); details: S. cerevisiae mec2-1 strain, stronger effect = higher value
Method in brief: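 Test agents were screened against the mec2-1 yeast strain, with defined DNA repair or cell cycle alteration. Growth was scored as inhibition against vehicle-only controls.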

[7] = NCI Yeast Anticancer Drug Screen. Data for the rad14 strain (AID 159);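 note: 0% = growth of vehicle-treated control cultures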; details: S. cerevisiae rad14 strain growth inhibition, stronger effect = higher value
Method in brief: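 DNA repair-defective yeast, compound-exposed; % growth inhibition derived by comparison with vehicle-treated controls.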

[8] = NCI Yeast Anticancer Drug Screen. Data for the sgs1 mgt1 strain (AID 161);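 note: 0% = growth of cultures given vehicle only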; details: S. cerevisiae sgs1 mgt1 strain, stronger effect = higher value
Method in brief: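 Mutant yeast exposed to compound; growth scored against vehicle-only wells.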

[9] = NCI Yeast Anticancer Drug Screen. Data for the CLN2oe strain (AID 163);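 note: 0% = growth of vehicle-only control cultures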; details: S. cerevisiae CLN2oe strain, stronger effect = higher value
Method in brief: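 Here, growth inhibition in a cell-cycle-altered yeast strain after compound exposure was quantified against vehicle control growth.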

[10] = NCI Yeast Anticancer Drug Screen. Data for the cln2 rad14 strain (AID 165);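 note: 0% = growth equal to vehicle treated cultures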; details: S. cerevisiae cln2 rad14 strain, stronger effect = higher value
Method in brief: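 Growth of compound-exposed yeast (cln2 rad14 genotype) measured and expressed as inhibition relative to vehicle.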

[11] = NCI Yeast Anticancer Drug Screen. Data for the bub3 strain (AID 167); details: S. cerevisiae bub3 mutant strain, stronger effect = higher value
Method in brief: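 In this screen, a yeast mutant lacking normal mitotic checkpoint function is challenged with compound. Relative growth versus vehicle gives the inhibition value.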

[12] = NCI Yeast Anticancer Drug Screen. Data for the wt2 strain (AID 169);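 note: 0% = growth of vehicle-treated yeast cultures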; details: S. cerevisiae wt2 strain growth inhibition, stronger effect = higher value
Method in brief: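 Genetically defined yeast strains from a DNA-repair/cell-cycle panel were used. Compound-exposed yeast growth was measured, and the inhibition was calculated relative to vehicle treatment.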

[13] = NCI Yeast Anticancer Drug Screen. Data for the sgs1 strain (AID 173);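 note: 0% = growth of vehicle-only control cultures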; details: S. cerevisiae sgs1 mutant, stronger effect = higher value
Method in brief: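 Relative growth inhibition, referenced to vehicle, was determined in a yeast strain with a defined alteration affecting DNA damage repair or cell cycle control after compound exposure.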

[14] = NCI Yeast Anticancer Drug Screen. Data for the mlh1 rad18 strain (AID 175); details: S. cerevisiae mlh1 rad18 strain growth inhibition, stronger effect = higher value
Method in brief: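 In this whole-cell yeast screen, a strain with altered DNA damage repair is challenged with compound, and its growth is measured against matched vehicle-treated controls.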

[15] = NCI Yeast Anticancer Drug Screen. Data for the rad18 strain (AID 177); details: S. cerevisiae rad18 mutant growth inhibition, stronger effect = higher value
Method in brief: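 Screen uses a yeast strain with a defined lesion in DNA damage repair; compound effect is read as loss of growth compared to untreated vehicle cultures.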

[16] = NCI Yeast Anticancer Drug Screen. Data for the mlh1 strain (AID 171);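 note: 0% = growth of vehicle-treated control cultures of the same strain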; details: S. cerevisiae mlh1 strain growth inhibition, stronger effect = higher value
Method in brief: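 Here the genetically defined yeast mutant is grown with each compound, and the extent to which its growth falls below that of vehicle-exposed cells is reported.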

[17] = at 5.0 µM (retest, dose inferred, filed as 0.5)
[18] = at 50.0 µM (retest, dose inferred, filed as 5.0)

Measured: growth inhibition

CCCCCCCCCCCCCCCCCC(=O)NCCCN(C)C
inactive: [1]; at 1.2 µM -47% | [1]; at 3.7 µM -39% | [1]; at 11.0 µM -44% | [2]; at 1.2 µM -51% | [2]; at 3.7 µM -58% | [2]; at 11.0 µM -56% | [3]; at 1.2 µM -37% | [3]; at 3.7 µM -43% | [3]; at 11.0 µM 33% | [4]; at 1.2 µM -13% | [4]; at 3.7 µM -11% | [4]; at 11.0 µM -19% | [5]; at 1.2 µM -27% | [5]; at 3.7 µM -11% | [5]; [17] 33% | [5]; at 11.0 µM -17% | [6]; at 1.2 µM -31% | [6]; at 3.7 µM -31% | [6]; [17] 50% | [6]; at 11.0 µM -45% | [7]; at 1.2 µM -31% | [7]; at 3.7 µM -29% | [7]; at 11.0 µM -40% | [8]; [17] -32% | [9]; at 1.2 µM -35% | [9]; at 3.7 µM -37% | [9]; at 11.0 µM -80% | [10]; [17] 17% | [11]; at 1.2 µM 4% | [11]; at 3.7 µM 6% | [11]; [17] 42% | [11]; at 11.0 µM 1% | [12]; at 1.2 µM -29% | [12]; at 3.7 µM -27% | [12]; at 11.0 µM -37% | [13]; at 1.2 µM -5% | [13]; at 3.7 µM -13% | [13]; at 11.0 µM -13% | [14]; [17] 36% | [15]; at 1.2 µM -32% | [15]; at 3.7 µM -32% | [15]; at 11.0 µM -12%
active: [1]; at 33.0 µM 97% | [1]; at 100.0 µM 97% | [2]; at 33.0 µM 98% | [2]; at 100.0 µM 97% | [3]; at 33.0 µM 96% | [3]; at 100.0 µM 96% | [4]; at 33.0 µM 98% | [4]; at 100.0 µM 98% | [5]; at 33.0 µM 94% | [5]; [18] 98% | [5]; at 50.0 µM 92.2% | [5]; at 100.0 µM 96% | [6]; at 33.0 µM 98% | [6]; [18] 98% | [6]; at 50.0 µM 93.8% | [6]; at 100.0 µM 98% | [7]; at 33.0 µM 97% | [7]; at 100.0 µM 97% | [8]; [18] 97% | [8]; at 50.0 µM 93.2% | [9]; at 33.0 µM 97% | [9]; at 100.0 µM 97% | [10]; [18] 97% | [10]; at 50.0 µM 92% | [11]; at 33.0 µM 98% | [11]; [18] 95% | [11]; at 50.0 µM 92.2% | [11]; at 100.0 µM 98% | [12]; at 33.0 µM 97% | [12]; at 100.0 µM 98% | [13]; at 33.0 µM 96% | [13]; at 100.0 µM 97% | [14]; [18] 99% | [14]; at 50.0 µM 92.5% | [15]; at 33.0 µM 97% | [15]; at 100.0 µM 97%

Cc1ccc(Sc2ccccc2N)cc1
active: [1]; at 100.0 µM 98% | [2]; at 100.0 µM 99% | [3]; at 100.0 µM 93% | [4]; at 100.0 µM 98% | [5]; at 50.0 µM 90.5% | [5]; at 100.0 µM 98% | [6]; at 50.0 µM 92.3% | [6]; at 100.0 µM 98% | [7]; at 100.0 µM 99% | [8]; [18] 91% and 73% | [8]; at 50.0 µM 93.2% | [9]; at 100.0 µM 98% | [10]; at 50.0 µM 91.7% | [12]; at 100.0 µM 98% | [16]; at 100.0 µM 98% | [13]; at 100.0 µM 98% | [14]; [18] 90% and 73% | [14]; at 50.0 µM 90.5% and 91% | [15]; at 100.0 µM 98%
95% (active) and 62% (inactive): [5]; [18]
94% (active) and 67% (inactive): [10]; [18]
95% (active) and 64% (inactive): [6]; [18]
inactive: [1]; at 1.2 µM 9% | [1]; at 3.7 µM -3% | [1]; at 11.0 µM -13% | [1]; at 33.0 µM 45% | [2]; at 1.2 µM 16% | [2]; at 3.7 µM 6% | [2]; at 11.0 µM -7% | [2]; at 33.0 µM 42% | [3]; at 1.2 µM 8% | [3]; at 3.7 µM -1% | [3]; at 11.0 µM 16% | [3]; at 33.0 µM 64% | [4]; at 1.2 µM 0% | [4]; at 3.7 µM -17% | [4]; at 11.0 µM -21% | [4]; at 33.0 µM 38% | [5]; at 1.2 µM 0% | [5]; at 3.7 µM -3% | [5]; [17] 31% and 32% | [5]; at 11.0 µM -12% | [5]; at 33.0 µM 17% | [6]; at 1.2 µM -30% | [6]; at 3.7 µM -18% | [6]; [17] 50% and 23% | [6]; at 11.0 µM -32% | [6]; at 33.0 µM 25% | [7]; at 1.2 µM -4% | [7]; at 3.7 µM -18% | [7]; at 11.0 µM -10% | [7]; at 33.0 µM 32% | [8]; [17] -5% and 43% | [9]; at 1.2 µM 22% | [9]; at 3.7 µM 12% | [9]; at 11.0 µM -3% | [9]; at 33.0 µM 46% | [10]; [17] 42% and 29% | [12]; at 1.2 µM -16% | [12]; at 3.7 µM -2% | [12]; at 11.0 µM -17% | [12]; at 33.0 µM 35% | [16]; at 1.2 µM 5% | [16]; at 3.7 µM -6% | [16]; at 11.0 µM 14% | [16]; at 33.0 µM 57% | [13]; at 1.2 µM 8% | [13]; at 3.7 µM -2% | [13]; at 11.0 µM -3% | [13]; at 33.0 µM 51% | [14]; [17] 32% and 37% | [15]; at 1.2 µM -16% | [15]; at 3.7 µM -13% | [15]; at 11.0 µM -21% | [15]; at 33.0 µM 12%

Source: PubChem BioAssay (NCI)
